High-throughput results: PubChem, National Center for Advancing Translational Sciences (NCATS)
Pf growth 48h – P. falciparum growth inhibition at 48 hours (one generation); P. falciparum luciferase growth in erythrocytes, 48 h; Potency, µM (top dose mostly 28.7 µM), for the others: at the top dose activity change, negative = inhibition, most hits filed as inhibitors; 310,000 compounds, 5.9% hits; AID 504832; also: potency is read from the fitted curve at half-maximal effect; % is scaled to controls: 0 for no effect and ±100 for the full control effect
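A one-generation exposure of luciferase-tagged malaria parasites in RPMI 1640/Albumax erythrocyte culture, 37 C and 5% CO2. Inhibition is inferred from decreased luminescence after adding detection reagent.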
Shiga toxin inh – Shiga toxin inhibition; Vero cells, Shiga toxin protein synthesis inhibition reporter; inhibition, % at 38.7 µM; 290,000 compounds, 9.2% hits; in the data active = inhibition mostly above about 28%, no sharp cut-off; inactive = mostly below about 43%; also: 0% is about no effect
NS1 function inh – inhibitors of influenza NS1 protein function | Potency, µM (series often up to 46.1 µM), without a hit: top-dose activity, positive = more growth | 270,000 compounds, 0.4% hits; calls by dose curve; also: potency is read from the fitted curve at half-maximal effect; actives are rising curves; nearly all actives have a fitted effect of over 50% in size
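Recovery from NS1-induced slow growth read by OD600 in budding yeast switched to galactose assay medium (pH 6.0, -URA) at 1:100 dilution. Compound 23 nl per well; the matching strain lacking NS1 serves as control.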
Cycloheximide cs – counter-screen for Shiga toxin inhibitors: cycloheximide protein synthesis inhibition; cell reporter, cycloheximide protein synthesis inhibition counterscreen; max response, %; 300,000 compounds, 12% hits; AID 2314; in the data active = max response mostly above about 13%, no sharp cut-off; inactive = mostly below about 14%; also: read at 38.3 µM for the half of the compounds with a filed dose; 0% is about no effect
Pf growth 96h – P. falciparum growth inhibition at 96 hour, primary screen for plastid delayed-death inhibitors; P. falciparum luciferase reporter growth, 96 h; Potency, µM (series often up to 28.7 µM), for the others: at the top dose activity change, negative = inhibition, most hits filed as inhibitors; 320,000 compounds, 6.9% hits; AID 504834; also: potency is read from the fitted curve at half-maximal effect; % is scaled to controls: 0 for no effect and ±100 for the full control effect
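Parasite growth measured via integrated firefly luciferase reporter in P. falciparum. Infected erythrocytes at 2% hematocrit, 0.05% parasitemia final were treated 96 hours at 37 C under 5% CO2, and luminescence was read.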
An asterisk follows results filed as active; i = inactive; ? = inconclusive; nt = not tested or not shown; [ ] = dose if it differs, or a comment. Most compounds without a hit are left out; they make up all but 21% or so of the library. Unless noted, calls follow the shape of the dose curve; as a rule, active = well fitted inhibition curve with a large enough effect; inconclusive = small, poorly fitted or top-dose-only effect, or another doubt; inactive = no such curve, though single readings can be large or run the other way.

SMILES	Pf growth 48h	Shiga toxin inh	NS1 function inh	Cycloheximide cs	Pf growth 96h
O=C(OCc1ccccc1)c1cccnc1	?	nt	nt	nt	15.1µM*
COc1ccc(NC(=O)CCn2cccc2)cc1	?	-6.7	3.8%	7.8	10.0%
CC(C)CN1C(=O)c2ccc(C(=O)Nc3ccccc3C(=O)O)cc2C1=O	4.9%	71.1*	-3.5%	55.1*	-15.2%
Cc1cccc(NC2=NC(C)(C)N=C(N)N2)c1	0.0059µM*	30.3	2.0%	-2.3	-22.8%
CCc1cc(C(=O)N/N=C/c2ccc(OC)cc2)c2ccccc2n1	-0.2%	-3.3	-1.0%	-1.9	-6.2%
CC(C)OC(=O)c1cccnc1N1CCN(c2cccc(Cl)c2)CC1	?	20.0	-8.8%	-1.2	-15.3%
COc1ccccc1NC(=O)NCc1nc(-c2ccc(C(F)(F)F)cc2)no1	-6.9%	24.7	-2.9%	-2.1	1.4%
COc1cc(/C(C)=N/NC(=O)c2ccc(CSc3nncn3C)cc2)cc(OC)c1OC	-20.0%	-25.6	nt	-7.1	13.1µM*
Cc1cccc(C(=O)Nc2cccc(-c3cnc4ccccc4n3)c2)c1	?	59.4	4.2%	12.4	?
O=C(NC1CCCC1)c1cc(S(=O)(=O)N2CCOCC2)c(Cl)cc1Cl	-30.0%	-10.7	1.1%	6.4	4.65µM*
COc1cc([C@H]2c3cc4c(cc3[C@@H](O[C@H]3O[C@H]5CO[C@@H](C)O[C@H]5[C@@H](O)[C@@H]3O)[C@@H]3COC(=O)[C@H]23)OCO4)cc(OC)c1O	13.5µM*	nt	nt	nt	13.5µM*
CN=C1S/C(=C\c2ccc(SC)cc2)C(=O)N1C	67.8%	56.0*	-9.3%	33.0*	88.8%
O=C(COc1ccccc1)Nc1nnc(-c2ccc(Cl)s2)o1	nt	13.2	-129.9%	-6.1	40.5%
COc1ccc(C2NC(c3ccc(OC)cc3OC)C(C)C(=O)C2C)c(OC)c1 (configuration not stated)	?	-21.1	nt	-0.4	-5.7%
O=C(CSc1ccc(-c2cccnc2)nn1)Nc1ccccc1	4.3%	7.5	3.9%	6.1	11.7µM*
C=Cn1cc[n+](CC(=O)c2ccc(Br)cc2)c1	?	-2.1	7.2%	-2.2	6.57µM*
c1ccc(NC2=NCCN2CC2CCCC2)cc1	30.4%	-7.8	2.0%	-1.5	?
CC(O)[C@H]1CN=C(N)N1CCCCC1CCCCC1 (some centres not stated)	9.28µM*	-5.0	1.1%	-6.3	3.29µM*
O=C(NCc1nnc2c(C(F)(F)F)cc(Cl)cn12)c1ccc(Br)o1	-5.2%	-5.2	7.0%	1.5	-18.9%
O=C1C(=Cc2ccco2)C(=O)c2ccccc21	3.4%	14.0	9.2%	37.4*	16.5µM*
O=[N+]([O-])c1cccc(-c2noc3c2-c2nc(Cc4cccc5ccccc45)sc2CC3)c1	?	nt	nt	nt	0.0%
CN1Cc2cccnc2N(C)Cc2cc(Cl)ccc21	-25.4%	-3.5	2.7%	-1.9	-14.0%
O=C(NCCc1ccc(F)cc1)NC12CC3CC(CC(C3)C1)C2	119.0%	119.8*	-47.0%	64.5*	-36.1%
CCOC(=O)N1CCN(C(=O)CCNS(=O)(=O)c2ccc3c(c2)c(=O)n(C)c(=O)n3C)CC1	-16.8%	1.6	nt	-4.4	14.6%
CCc1nnc(NC(=O)Cc2ccc(S(=O)(=O)N3CCCCC3)cc2)s1	11.7µM*	nt	nt	nt	11.7µM*
SMILES	Pf growth 48h	Shiga toxin inh	NS1 function inh	Cycloheximide cs	Pf growth 96h
Cc1ccccc1NC(=O)c1nn(C)c2c1CS(=O)(=O)c1ccccc1-2	1.5%	-3.3	-9.4%	9.9	13.1µM*
Cc1nc(N)sc1-c1csc(Nc2ccc(Cl)cn2)n1	-83.2%	47.6*	-94.9%	23.9*	9.3%
CC1=NN(C(C#N)c2ccc(F)cc2)C(c2ccccc2)C1 (configuration not stated)	-27.0%	31.0	?	3.7	14.7µM*
CCOC(=O)N1CCN(C(=O)c2ccc(OCC)c(OCC)c2)CC1	-1.5%	7.0	1.4%	-3.2	165.2%
CCCCOc1ccc(CN(C)c2ncnc(N)n2)cc1	9.2%	32.5*	-8.8%	15.1*	-22.0%
C[C@]12C(=O)N(c3ccc(Cl)cc3)C(=O)N1[C@H]1c3ccccc3OC[C@@H]1[C@H]2c1ccccc1	?	-4.0	17.7%	-1.2	?
N#CC1CC(c2ccccc2)=NN1c1ccccc1[N+](=O)[O-] (configuration not stated)	87.5%	113.3*	nt	48.4*	0.1%
CCN(CC(=O)Nc1cc(S(=O)(=O)N2CCCCC2)ccc1C)Cc1ccccc1	?	nt	nt	nt	11.7µM*
CCCNC(=O)Cn1cnc2sc(C(=O)Nc3ccc4c(c3)OCO4)c(C)c2c1=O	49.1%	-5.4	5.1%	1.7	135.7%
CC(C)Sc1cc(N2CCCC2)nc(-c2ccccc2)n1	?	8.4	-13.8%	-2.6	?
O=C(N/N=C/c1c(O)n(CCc2ccccc2)c(=O)[nH]c1=O)c1ccncc1	-8.5%	-14.8	-26.5%	-6.8	?
Cc1cc(C)c(OCCCCCn2ccnc2)c(C)c1	13.1µM*	-4.9	-13.2%	-3.2	320.9%
CC(C)C(=O)Nc1ccc(Oc2ccc3c(c2)C(=O)NC3=O)cc1	30.7%	12.2	4.0%	0.9	-16.0%
C=C1C(=O)O[C@@H]2[C@@H]1CC/C(C)=C\CC[C@@]1(C)O[C@H]21	?	nt	nt	nt	9.53µM*
NC(=O)c1ccccc1OCC(=O)N1CCC(Cc2ccccc2)CC1	?	nt	nt	nt	-24.9%
O[C@@H]1CO[C@H]2[C@@H]1OC[C@@H]2O	6.1%	nt	nt	nt	-8.2%
CCNC(=S)N(CCCN(C)C)Cc1cc2cc3c(cc2[nH]c1=O)OCCO3	-0.8%	nt	1.2%	-3.0	?
O=C1c2ccccc2NC(c2cccc(F)c2)N1Cc1ccco1 (configuration not stated)	-17.7%	12.8	-8.7%	1.7	?
CCCc1cc(=O)[nH]c2nnc(SCC(=O)NC3CCCC3)n12	0.9%	nt	nt	nt	14.5%
COc1ccc(-c2cc(C(=O)N3CCN(c4ccccn4)CC3)c3ccccc3n2)cc1	69.9%	74.7*	-116.4%	43.4*	nt
COc1cc2c(cc1OC)C(c1ccccc1N)=NCC2	2.94µM*	-2.9	2.9%	-2.5	1.04µM*
c1ccc(C2=NNC(=NC3CC3)SC2)cc1	170.9%	31.9	-4.9%	15.5*	86.9%
O=C(N=Nc1c(O)[nH]c2ccccc12)c1cccs1	i	107.1*	nt	39.0*	-23.9%
Cc1csc(NC(=O)[C@@H](NC(=O)c2ccccc2)C(C)C)n1	7.3%	14.7	-0.8%	-2.9	-12.9%
CC(C)(C)NS(=O)(=O)c1ccc2nc(NC(=O)Cc3cccs3)sc2c1	?	-1.6	-6.4%	5.8	nt
Cc1ccc2oc(=O)c3cc(C(=O)NCCCN4CCCC(C)C4)sc3c2c1 (configuration not stated)	4.15µM*	-8.8	9.2%	-3.9	20.6%
NC(=O)n1c(O)c(C(=O)c2cccs2)c2cc(Cl)ccc21	-7.1%	-4.5	nt	-4.5	-11.3%
CC1CCN(c2nc3c(c(=O)n(C)c(=O)n3C)n2CCSc2nc3ccccc3s2)CC1	nt	-8.7	1.3%	-2.0	?
CCOc1ccc(-c2c(C(=O)N/N=C/c3cccs3)nnn2-c2nonc2N)cc1	7.7%	25.2	6.0%	-0.4	-15.1%
COc1cccc(OC)c1OCc1cc(C2C3CCCC=C3C(C#N)=C(N)C2(C#N)C#N)c(C)cc1C (configuration not stated)	?	-3.4	16.9%	5.4	9.28µM*
